Holding throughout (experiment): NCI-60 one-dose screen, 48 h (100 = growth as untreated, 0 = no growth, -100 = all killed)
The test system of one assay is HCT-15 colon. To be noted: 10 µM unless noted.
The next assay deals with HT29 colon. To be noted: 10 µM unless noted.
The next assay relates to SNB-75 CNS. The settings on record: 10 µM unless noted.
A further assay has as its system SNB-19 CNS. The settings on record: 10 µM unless noted.
A further assay concerns U251 CNS. To be noted: 10 µM unless noted.
The next assay relates to PC-3 prostate. The settings on record: 10 µM unless noted.
A further assay has as its system SK-MEL-5 melanoma. To be noted: 10 µM unless noted.
In another assay the test system is UACC-62 melanoma.
The subject of the next assay is LOX IMVI melanoma. To be noted: 10 µM unless noted.
In another assay the test system is SK-MEL-28 melanoma. The settings on record: 10 µM unless noted.

Structures are written as SMILES. Where “and” joins values, the source holds several entries; their conditions need not be identical. Equal values may be shown once. Compounds without any hit were thinned out: in the full panel of roughly 83,000, 20% have a hit.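 Percent growth is the endpoint: 0 to 100 indicates growth inhibition (40 means 60% inhibition), 0 means no net growth, and negative values indicate cell death.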 Values without a mark were called inactive. Calls of active or inactive are those of the source. How the source made its calls: active means growth percent below 10; inactive means the rest.

From PubChem BioAssay (NCI) come the findings set out here.

For `C[C@@H]1N=C(c2ccc3ccccc3c2)Nc2nc3ccccn3c2C1=O`, the growth with HCT-15 colon is 33.8%; in the assay on HT29 colon it was 5.93% (active); in the assay with SNB-75 CNS, 37.1%; in the assay with SNB-19 CNS it was 53.3%; with U251 CNS, 32.5%; with PC-3 prostate it was 52%. Further, the growth with SK-MEL-5 melanoma is 35.3%; in the assay with UACC-62 melanoma (10 µM unless noted), 48.8%; in the assay with LOX IMVI melanoma, 48.5%; in the assay on SK-MEL-28 melanoma, 59.9%.
Regarding `C(=Nc1ccc(-c2ccc(N=Cc3ccccc3)cc2)cc1)c1ccccc1`, the growth was 106% in the assay on HCT-15 colon; 93.9% with HT29 colon; 83.4% in the assay on SNB-75 CNS; 107% with SNB-19 CNS; 98.3% with U251 CNS; 80.3% in the assay on PC-3 prostate. The growth was 105% in the assay on SK-MEL-5 melanoma, 93.7% with UACC-62 melanoma (10 µM unless noted), 105% with LOX IMVI melanoma and 99.9% in the assay on SK-MEL-28 melanoma.
Regarding `CC(SC(C)C(=O)N/N=C/c1cccc(Cl)c1)C(=O)N/N=C\c1cccc(Cl)c1` (stereo not given), the growth in the assay with HCT-15 colon is 86.5%; in the assay on HT29 colon, 79%; in the assay with SNB-75 CNS it was 83.7%; with SNB-19 CNS, 89.5%; in the assay on U251 CNS, 48.2%; with PC-3 prostate, 53.5%. Moreover, the growth was 98.2% in the assay with SK-MEL-5 melanoma, 92.1% with UACC-62 melanoma (10 µM unless noted), 7.06% (active) in the assay with LOX IMVI melanoma and 117% with SK-MEL-28 melanoma.
Regarding `COc1ccc(N=C2CSc3nnc(-c4cc(F)c(Cl)cc4Cl)n3N2)cc1`, the growth in the assay on HCT-15 colon is 5.01% (active); with HT29 colon it was -66.9% (active); in the assay on SNB-75 CNS, -60.6% (active); with SNB-19 CNS it was 0.21% (active); with U251 CNS it was -52.2% (active); in the assay with PC-3 prostate it was -55% (active). For the same compound, the growth was -63.1% (active) in the assay on SK-MEL-5 melanoma, 20.9% in the assay with UACC-62 melanoma (10 µM unless noted), -42.1% (active) with LOX IMVI melanoma and -31.3% (active) in the assay with SK-MEL-28 melanoma.
Consider `Cc1cc(O)c2cc3c(O)c(O)ccc3cc2c1`, for which the growth in the assay on HCT-15 colon was 113%; in the assay on HT29 colon, 125%; in the assay with SNB-75 CNS, 127%; in the assay with SNB-19 CNS it was 108%; in the assay on U251 CNS, 108%; in the assay on PC-3 prostate it was 97.1%. The growth with SK-MEL-5 melanoma is 94.8%; with UACC-62 melanoma (10 µM), 114%; in the assay on UACC-62 melanoma (100 µM), -27.7% (active) and -63.9% (active); with LOX IMVI melanoma, 112%.
For the compound `CCOC(=O)c1cc(C(=O)OCC)c(C)nc1C`, the growth with HCT-15 colon is 102%; in the assay on HT29 colon, 104%; with SNB-75 CNS it was 99%; with SNB-19 CNS, 103%; in the assay on U251 CNS it was 103%; in the assay with PC-3 prostate, 98.2%. Further, the growth with SK-MEL-5 melanoma was 107%; in the assay on UACC-62 melanoma (10 µM unless noted), 103%; with LOX IMVI melanoma it was 107%; in the assay with SK-MEL-28 melanoma, 112%.
As to `CNC(=O)OC1C(O[C@H]2C[C@H]3[C@@H]4CC=C5C[C@@H](O)CC[C@]5(C)[C@H]4CC[C@]3(C)[C@H]2[C@H](C)C(=O)CCC(C)C)OCC(O)C1OC1OCC(O)C(O)C1OC(=O)c1ccc(OC)cc1` (stereo not given in full), the growth with HCT-15 colon was 0.802% (active); in the assay on HT29 colon it was 14.7%; in the assay with SNB-75 CNS it was 18.4%; in the assay on SNB-19 CNS it was 23.2%; in the assay on U251 CNS it was 1.48% (active); with PC-3 prostate it was -21.8% (active). The growth in the assay with SK-MEL-5 melanoma is -27.9% (active); in the assay on UACC-62 melanoma (10 µM unless noted) it was -27.6% (active); with LOX IMVI melanoma, -31.3% (active); in the assay with SK-MEL-28 melanoma it was -53.3% (active).
Consider `CC1OC(n2c3ccccc3c3c4c(c5c6ccccc6[nH]c5c32)C(=O)N(CCN2CCOCC2)C4=O)CC(O)C1O` (stereo not given), for which the growth in the assay with HCT-15 colon was 26.5%; in the assay with HT29 colon, 13.4%; with SNB-75 CNS, 5.86% (active); in the assay on SNB-19 CNS, 21.5%; in the assay with U251 CNS, 10.4%; in the assay with PC-3 prostate, 34%. The growth in the assay with SK-MEL-5 melanoma was 5.46% (active); in the assay on UACC-62 melanoma (10 µM unless noted), 21.1%; in the assay with LOX IMVI melanoma, 2.7% (active); with SK-MEL-28 melanoma, 67.6%.
In the case of `C/C(=N\NC(=O)CSc1nc2ccccc2c(=O)n1CCc1ccc(S(N)(=O)=O)cc1)c1ccc(Br)cc1`, the growth was 94.7% with HCT-15 colon; 44.7% with HT29 colon; 84.7% in the assay with SNB-75 CNS; 63.9% in the assay with SNB-19 CNS; 8.33% (active) with U251 CNS; 44.9% in the assay with PC-3 prostate. Also, the growth with SK-MEL-5 melanoma is 61.5%; in the assay with UACC-62 melanoma (10 µM unless noted), 79%; in the assay with LOX IMVI melanoma, 63.3%; in the assay on SK-MEL-28 melanoma, 79.7%.
Take `COc1ccc(-c2cnnn2-c2nonc2-n2cccc2)cc1`: the growth was 21.4% with HCT-15 colon; 8.25% (active) with HT29 colon; -15.9% (active) with SNB-75 CNS; 37.6% with SNB-19 CNS; 22.1% in the assay with U251 CNS; 28.8% with PC-3 prostate. For the same compound, the growth in the assay on SK-MEL-5 melanoma is 31.9%; in the assay on UACC-62 melanoma (10 µM unless noted), 24.1%; in the assay with LOX IMVI melanoma, 34.1%; with SK-MEL-28 melanoma it was 18.4%.
As for `Cc1ccsc1C(=O)CC(=O)C(F)(F)C(F)(F)C(F)(F)F`, the growth was 111% in the assay with HCT-15 colon; 111% with HT29 colon; 92.3% in the assay with SNB-75 CNS; 111% with SNB-19 CNS; 103% in the assay with U251 CNS; 91.2% with PC-3 prostate. The growth is 109% in the assay with SK-MEL-5 melanoma, 96.7% in the assay with UACC-62 melanoma (10 µM unless noted), 97.8% in the assay with LOX IMVI melanoma and 103% in the assay on SK-MEL-28 melanoma.
Consider `O=C(c1ccc(OCCN2CCCCC2)cc1)c1c(-c2ccc(O)cc2)sc2cc(O)ccc12`, for which the growth in the assay on HCT-15 colon is 91.7%; with HT29 colon it was 114%; in the assay with SNB-75 CNS, 53.5%; in the assay on SNB-19 CNS, 86.7%; in the assay with U251 CNS it was 64.9%; in the assay with PC-3 prostate, 81.8%. Moreover, the growth in the assay with SK-MEL-5 melanoma is 71.5%; in the assay with UACC-62 melanoma (10 µM unless noted), 92.1%; in the assay with LOX IMVI melanoma it was 78.4%; in the assay on SK-MEL-28 melanoma, 88.3%.
Turning to `Clc1ccc(-c2cnc3c(-c4ccnc(N5CCNCC5)c4)cnn3c2)cc1`, the growth in the assay with HCT-15 colon was -22.9% (active); in the assay with HT29 colon it was -7.81% (active); with SNB-75 CNS, -68.6% (active); with SNB-19 CNS it was 3.09% (active); with U251 CNS, -58.1% (active); with PC-3 prostate, 15.2%. Also, the growth in the assay with SK-MEL-5 melanoma was 73.8%; with UACC-62 melanoma (10 µM unless noted), -66.8% (active); in the assay with LOX IMVI melanoma, -80.9% (active); with SK-MEL-28 melanoma, -82.8% (active).
As for `CCN(CC)CCNC(=O)C(F)(F)C(F)(F)C(F)(F)F`, the growth is 100% in the assay on HCT-15 colon; 115% in the assay on HT29 colon; 97.2% in the assay on SNB-75 CNS; 116% with SNB-19 CNS; 104% with U251 CNS; 96% with PC-3 prostate. The growth is 105% with SK-MEL-5 melanoma, 107% in the assay on UACC-62 melanoma (10 µM unless noted), 104% in the assay on LOX IMVI melanoma and 115% in the assay with SK-MEL-28 melanoma.
